# Data published in PubChem BioAssay (NCI).
# The panel holds about 83,000 compounds, 20% with a hit somewhere; the sample as a whole holds those more often.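 In brief: 96-well plates, 48 h treatment, single concentration, percent growth endpoint.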 Values without a mark were called inactive. The source made the active and inactive calls. The calls were made as follows: active = growth percent below 10; inactive = the rest.
# Test system: T-47D breast
# Experiment: NCI-60 one-dose screen, 48 h (100 = growth as untreated, 0 = no growth, -100 = all killed)
# Settings: 10 µM
row,SMILES,growth
1,O=C(NO)c1ccc(CNC(=O)[C@H]2Cc3c([nH]c4ccccc34)[C@H](c3ccccc3)N2)cc1,-17.7% (active)
2,COc1ccc2cc([C@H](C)C(=O)NCc3ccccc3)ccc2c1,41.5%
3,Cc1noc2c(Cc3ccccc3)nn(CC(=O)N/N=C/c3ccc(F)cc3)c(=O)c12,12.6%
4,COc1cnc2c(c1)C(=O)c1c-2n(CCCNCCO)c(=O)c2cc(OC)c(OC)cc12,10.1%
5,CN1CCc2c(sc3ncnc(N/N=C/c4cn(-c5ccccc5)nc4-c4ccc(Cl)cc4)c23)C1,35.9%
6,N#Cc1c(NC(=O)c2ccc(C(F)(F)F)cc2C(F)(F)F)sc2c1CCC(=O)C2,-22.7% (active)
7,O=C1N/C(=N\c2nccs2)S/C1=C\c1cccs1,22.5%
8,CC(=O)c1ccc(Nc2nc(SC(C)C)nc(-c3ccccc3)c2C#N)cc1,58.7%
9,O=C(CNc1nc(-c2ccccc2)cs1)Nc1ccc([N+](=O)[O-])cc1Cl,12.5%
10,O=C(NO)c1ccc(Cn2ccc3c(Nc4ccccc4)ncnc32)cc1,-8.19% (active)
11,O=C(NO)c1ccc(CN2CCN(c3nc(-c4ccccc4)c4ccccc4n3)CC2)cc1,8.88% (active)

# Test system: BT-549 breast
# Experiment: as above
# Settings: 10 µM
row,SMILES,growth
1,COc1ccc(-c2cc(C(=O)N=Nc3c(O)[nH]c4ccc(Br)cc34)c3ccccc3n2)cc1,96.3%
2,CC(=O)c1ccc(Nc2nc(SCCC(C)C)nc(-c3ccc(F)cc3)c2C#N)cc1,56.7%
3,Clc1cccc(N/N=C/c2c[nH]c3ccccc23)n1,3.11% (active)
4,O=[N+]([O-])c1ccc(-c2nc(-c3ccccc3)c(-c3ccccc3)n2-c2ccc(S(=O)(=O)Nc3ncccn3)cc2)cc1,10.7%
5,O=C(CSc1nnc(-c2ccc3nc(-c4ccc(Cl)cc4)[nH]c3c2)o1)Nc1ccc(Cl)cc1,-65.1% (active)
6,CCOC(=O)c1c(CSc2ccccc2)n(C)c2cc(CN(C)C)c(O)c(CN(C)C)c12,63.7%
7,N#Cc1c(NC(=O)c2cccc(C(F)(F)F)c2)sc2c1CCC(O)=C2,44.6%
8,Cc1ccc(-c2nc(Nc3ccc(S(N)(=O)=O)cc3)c3ccccc3n2)cc1,75.7%
9,Cc1ccc2nc(COc3ccc(C(=O)NNC(=S)NC(=O)c4ccccc4)cc3)[nH]c2c1,81.8%
10,O=C(CNc1nc(-c2ccccc2)cs1)Nc1cccc([N+](=O)[O-])c1,-73.1% (active)
11,CC(=O)Nc1ccc(-c2cn(-c3cccc(C(=O)Nc4cccc(OC(F)(F)F)c4)c3)nn2)cn1,96.7%
12,OCCCNc1oc(-c2ccccc2)nc1[P+](c1ccccc1)(c1ccccc1)c1ccccc1,-40.5% (active)
13,CC(C)Sc1nc(NC2CC2)c(C#N)c(-c2ccccc2)n1,91.2%
14,OCCNc1oc(-c2ccccc2)nc1[P+](c1ccccc1)(c1ccccc1)c1ccccc1,-27.9% (active)
15,C/C(=C\c1ccc(O)cc1O)c1ccc2ccc(O)cc2[o+]1,45.5%
16,Cc1noc2c(Cc3ccc([N+](=O)[O-])cc3)nn(CC(=O)N/N=C/c3ccc(Cl)cc3)c(=O)c12,56%
17,CCOC(=O)CNC(=O)CN(Cc1ccccc1)C(=O)[C@@]1(C)CCC[C@]2(C)[C@H]3CC4C(C(C)C)=C[C@]3(CC[C@H]21)[C@@H]1C(=O)CCC(=O)[C@H]41,67.8%
18,O=C(CSc1nnc(-c2c[nH]c3ccccc23)n1-c1ccccc1)c1ccc(Cl)cc1,69.8%
19,COc1ccc(-c2cc(C(=O)N=Nc3c(O)[nH]c4ccc(F)cc34)c3ccccc3n2)cc1,86.3%
20,O=C1Nc2ccc(Cl)cc2/C1=C/c1ccc(OCc2ccccn2)cc1,78.8%
21,Cc1noc2c(Cc3ccccc3)nn(CC(=O)N/N=C/c3ccc(Cl)cc3)c(=O)c12,89.4%
22,COc1ccc2[nH]c(=O)c(CSc3cccc(N)c3)cc2c1,75.1%
23,COc1ccc(C(=O)/C=C/c2cc(F)cc(C(F)(F)F)c2)cc1S(N)(=O)=O,-73% (active)
24,Nc1cc(-c2cccc(C(=O)NCc3ccc4c(c3)OCO4)c2)ccn1,96.8%
25,Cc1ccc(/C(N)=N/c2sc(-c3ccccc3)nc2-c2ccccc2)cc1,88.4%
26,CN(C(=O)c1ccc(C(C)(C)C)cc1)c1sc2c(c1C#N)CCC(=O)C2,-27.7% (active)
